Among the test systems are NCI-H23 lung; NCI-H226 lung; NCI-H322M lung; HOP-62 NSCLC; NCI-H460 lung; HOP-92 NSCLC; NCI-H522 lung; A549/ATCC NSCLC; 786-0 renal; COLO 205 colon.
What all share (assay): NCI-60 one-dose screen, 48 h (100 = growth as untreated, 0 = no growth, -100 = all killed)
Holding throughout (details): 10 µM unless noted

Drawing on PubChem BioAssay (NCI), this text covers growth for eleven compounds.

Compounds without any hit were thinned out: in the full panel of roughly 83,000, 20% have a hit.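 The test compound was applied at a single concentration to cells in 96-well plates for 48 hours, and percent growth was recorded.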 Unmarked numbers belong to inactive results. Active and inactive are the calls of the source. Rule for the calls: active = growth percent below 10; inactive = the rest.

In the case of `Oc1ccc(CCCCCCc2ccc(O)cc2)cc1`, the growth is 59.5% in the assay with NCI-H23 lung; 101% with NCI-H226 lung; 92% in the assay with NCI-H322M lung; 80.6% with HOP-62 NSCLC; 46.4% with NCI-H460 lung; 64% in the assay with HOP-92 NSCLC. Besides, the growth with NCI-H522 lung is 56.6%; in the assay with A549/ATCC NSCLC, 47.6%; with 786-0 renal, 14.2%; in the assay on COLO 205 colon it was 103%.
Turning to `O=C(OCc1ccc2c(Cl)cc(Cl)c(O)c2n1)c1cc2ccccc2[nH]1`, the growth in the assay with NCI-H23 lung is -54.4% (active); in the assay on NCI-H226 lung, -73.7% (active); with NCI-H322M lung it was 8.26% (active); with HOP-62 NSCLC it was -35.1% (active); in the assay on NCI-H460 lung, -75% (active); in the assay on HOP-92 NSCLC, -77.3% (active). Moreover, the growth with NCI-H522 lung is -73.8% (active); in the assay on A549/ATCC NSCLC it was -54.2% (active); in the assay with 786-0 renal, -78.6% (active); with COLO 205 colon, -87.1% (active).
Take `CC(=O)O[C@H]1[C@H](CC#CC#CC[C@@H]2C[C@]3(C)[C@H]4CC=C5[C@H]6[C@@H](C)[C@H](C)CC[C@]6(C(=O)NCCCCCCCCN)CC[C@@]5(C)[C@]4(C)CC[C@H]3C(C)(C)[C@H]2OC(C)=O)C[C@]2(C)[C@H]3CC=C4[C@H]5[C@@H](C)[C@H](C)CC[C@]5(C(=O)NCCCCCCCCN)CC[C@@]4(C)[C@]3(C)CC[C@H]2C1(C)C`: the growth is 99.1% in the assay on NCI-H23 lung; -83.5% (active) with NCI-H226 lung; 106% in the assay on NCI-H322M lung; 96.7% with HOP-62 NSCLC; 103% in the assay with NCI-H460 lung; 92.3% in the assay on HOP-92 NSCLC. Further, the growth is 106% with NCI-H522 lung, 102% in the assay with A549/ATCC NSCLC, 103% in the assay on 786-0 renal and 114% with COLO 205 colon.
As to `CC(=O)[C@H]1CC[C@H]2[C@@H]3CC[C@H]4CC=CC[C@]4(C)[C@H]3CC[C@]12C`, the growth in the assay on NCI-H23 lung is 96.8%; with NCI-H226 lung, 92.9%; in the assay on NCI-H322M lung it was 95.2%; in the assay on HOP-62 NSCLC it was 109%; with NCI-H460 lung, 104%; with HOP-92 NSCLC it was 101%. The growth in the assay on NCI-H522 lung was 40%; with A549/ATCC NSCLC, 84%; in the assay on 786-0 renal, 91.7%; in the assay with COLO 205 colon, 106%.
Regarding `CCCN(CCC)CC(O)COc1ccccc1C(=O)Nc1ccccc1` (stereo not given), the growth with NCI-H23 lung is 90.9%; with NCI-H226 lung it was 78.9%; in the assay with NCI-H322M lung, 119%; in the assay on HOP-62 NSCLC it was 66.5%; with NCI-H460 lung, 97.6%; in the assay with HOP-92 NSCLC, 84.2%. The growth is 55.8% in the assay with NCI-H522 lung, 40.4% with A549/ATCC NSCLC, 88% in the assay with 786-0 renal and 46.1% with COLO 205 colon.
`COc1cc(-c2nc(-c3nc4cc(C(=O)c5ccccc5)ccc4[nH]3)cc3c2[nH]c2ccccc23)cc(OC)c1OC`: the growth was 104% in the assay with NCI-H23 lung; 91.1% in the assay with NCI-H226 lung; 99.4% in the assay on NCI-H322M lung; 97.7% in the assay with HOP-62 NSCLC; 95.6% in the assay on NCI-H460 lung; 82.5% in the assay with HOP-92 NSCLC. Besides, the growth was 90.6% in the assay on NCI-H522 lung, 75.9% in the assay with A549/ATCC NSCLC, 97.3% in the assay with 786-0 renal and 97.7% in the assay with COLO 205 colon.
Consider `O=C(NCC(c1ccsc1)N1CCCCCC1)c1ccc(C(F)(F)F)cc1` (stereo not given), for which the growth in the assay with NCI-H23 lung was 93%; in the assay on NCI-H226 lung it was 91.9%; with NCI-H322M lung it was 99.9%; with HOP-62 NSCLC it was 113%; in the assay with NCI-H460 lung, 100%; in the assay on HOP-92 NSCLC, 99%. The growth in the assay on NCI-H522 lung is 92.8%; with A549/ATCC NSCLC, 96.5%; in the assay on 786-0 renal, 96.9%; in the assay with COLO 205 colon it was 102%.
Consider `NCCCOc1cc2ccccc2cc1C(=O)NCCCOc1cc2ccccc2cc1C(=O)Nc1ccc(Cl)cc1O`, for which the growth is -67.6% (active) in the assay on NCI-H23 lung; -85.8% (active) in the assay on NCI-H226 lung; -51.9% (active) in the assay with NCI-H322M lung; -100% (active) in the assay on HOP-62 NSCLC; -72.3% (active) with NCI-H460 lung; -75.9% (active) in the assay on HOP-92 NSCLC. The growth in the assay with NCI-H522 lung was -65.1% (active); in the assay on A549/ATCC NSCLC, -75.2% (active); in the assay with 786-0 renal, -82.4% (active); in the assay with COLO 205 colon, -54.1% (active).
For `CCc1ccc(Nc2ncnc3c2cnn3-c2cccc(Br)c2)cc1`, the growth in the assay on NCI-H23 lung was 96.1%; in the assay on NCI-H226 lung it was 85.7%; in the assay on NCI-H322M lung it was 105%; with HOP-62 NSCLC, 84%; in the assay on NCI-H460 lung, 102%; in the assay on HOP-92 NSCLC it was 91.8%. The growth was 89.1% with NCI-H522 lung, 97.2% in the assay with A549/ATCC NSCLC, 106% with 786-0 renal and 104% with COLO 205 colon.
In the case of `COc1ccc(Nc2ncccc2C(=O)NCc2cn(Cc3cc(OC)cc(OC)c3)nn2)cc1`, the growth was 103% with NCI-H23 lung; 98.3% in the assay with NCI-H226 lung; 105% in the assay with NCI-H322M lung; 81.9% with HOP-62 NSCLC; 98.3% in the assay on NCI-H460 lung; 93.2% in the assay with HOP-92 NSCLC. The growth in the assay on NCI-H522 lung was 79.4%; with A549/ATCC NSCLC, 89.5%; in the assay on 786-0 renal it was 95.3%; in the assay with COLO 205 colon, 114%.
For `Cn1c(=O)c2[nH]c(Cc3ccc4c(c3)OCO4)nc2n(C)c1=O`, the growth is 99.8% in the assay with NCI-H23 lung; 99.4% with NCI-H226 lung; 109% in the assay on NCI-H322M lung; 101% in the assay on HOP-62 NSCLC; 102% in the assay on NCI-H460 lung; 71.4% with HOP-92 NSCLC. Moreover, the growth with NCI-H522 lung was 103%; in the assay with A549/ATCC NSCLC it was 97%; with 786-0 renal it was 111%; in the assay on COLO 205 colon, 109%.
